We go through six compounds from PubChem BioAssay (NCI).

The panel holds about 83,000 compounds, 20% with a hit somewhere; the sample as a whole holds those more often.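 48-hour exposure, single concentration, 96-well plates; percent growth endpoint where 0 means no net growth. Active: below 10.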 Unmarked numbers belong to inactive results. Active and inactive are the calls of the source.

Common to all, as to assay: NCI-60 one-dose screen, 48 h (100 = growth as untreated, 0 = no growth, -100 = all killed)
Test [1] deals with HCT-15 colon. As to conditions: 10 µM unless noted.
Test [2] concerns HT29 colon. As to conditions: 10 µM unless noted.
For test [3], the system named is SNB-75 CNS. As to conditions: 10 µM unless noted.
Test [4] concerns SNB-19 CNS. As to conditions: 10 µM unless noted.
The test system of test [5] is U251 CNS. As to conditions: 10 µM unless noted.
The subject of test [6] is PC-3 prostate. As to conditions: 10 µM unless noted.
Test [7] concerns SK-MEL-5 melanoma. As to conditions: 10 µM unless noted.
For test [8], the system named is UACC-62 melanoma. As to conditions: 10 µM unless noted.
Test [9] has as its system LOX IMVI melanoma. As to conditions: 10 µM unless noted.
The subject of test [10] is SK-MEL-28 melanoma. As to conditions: 10 µM unless noted.
The test system of test [11] is SK-MEL-2 melanoma. As to conditions: 10 µM unless noted.
Test [12] has as its system EKVX NSCLC. As to conditions: 10 µM.
The subject of test [13] is SN12C renal. As to conditions: 10 µM unless noted.
Test [14] deals with UO-31 renal. As to conditions: 10 µM unless noted.
Test [15] concerns TK-10 renal. As to conditions: 10 µM unless noted.
Test [16] concerns ACHN renal. As to conditions: 10 µM unless noted.
Test [17] deals with CAKI-1 renal. As to conditions: 10 µM unless noted.
Test [18] deals with A498 renal. As to conditions: 10 µM unless noted.
Test [19] deals with CCRF-CEM leukemia. As to conditions: 10 µM.
Test [20] concerns MOLT-4 leukemia. As to conditions: 10 µM unless noted.

For the compound `COc1ccc(Cn2cc3c(c2-c2ccccc2)CCc2cnoc2-3)cc1N`, the growth was 20% in [1]; 10.5% in [2]; 29.1% in test [3]; 44.5% in [4]; 24.8% in test [5]; 23.7% in test [6]. The growth in test [7] was 8.52% (active); in test [8], 42.4%; in test [9], 31.4%; in test [10] it was 63.6%; in test [11], 41%; in test [12] it was 16.5%. In addition, the growth was 36.2% in test [13]; 29.7% in [14]; 76.2% in test [15]; 31% in test [16]; 7.24% (active) in [17]; 1.34% (active) in test [18]. For the same compound, the values for the growth in test [19] and in test [20] were 18% and 25.3%, respectively.

For the compound `CC1(C)NCCC[C@]2(C)[C@H]3CC=C4[C@@H]5C[C@](C)(COC(=O)c6ccccc6C(=O)O)CC[C@]5(C)CC[C@@]4(C)[C@]3(C)CC[C@@H]12`, the growth was 43.8% in test [1]; 9.9% (active) in test [2]; 74.7% in test [3]; 68.9% in test [4]; 41.1% in [5]; 43.1% in test [6]. The growth was 77.5% in test [7]; 88.2% in test [8]; 54.4% in [9]; 93.4% in [10]; 83.5% in [11]; 86.7% in [12]. The growth in test [13] was 65.5%; in test [14], 87.4%; in [15], 36%; in test [16], 43.3%; in test [17], 86%; in test [18], 107%. Further, the growth in [19] was 35.8%; in test [20], 20.5%.

With `CC(C)OC(=O)[C@H](C)N[P@@](=O)(OC[C@@]1(C)O[C@@H](n2cc(F)c(N)nc2=O)C[C@@H]1O[P@](=O)(N[C@@H](C)C(=O)OC(C)C)Oc1ccccc1)Oc1ccccc1`, the growth in test [1] is 106%; in test [2], 86%; in test [3], 78.3%; in test [4], 73.8%; in [5], 93.2%; in test [6] it was 71.4%. Further, the growth in [7] is 90.6%; in test [8] it was 99.3%; in test [9] it was 80.8%; in test [10], 93.5%; in test [11] it was 122%; in test [12], 109%. Besides, the growth in [13] was 72.6%; in test [14] it was 98.6%; in test [15], 101%; in test [16], 92.4%; in [17], 94.6%; in test [18] it was 45%. Besides, the values for the growth in test [19] and in test [20] were 61.4% and 67.5%, respectively.

With `COc1ccc2c(c1)/C(=C/c1c(-c3cc(OC)c(OC)c(OC)c3)nc3sccn13)C(=O)N2`, the growth in [1] is 99.5%; in test [2], 108%; in test [3], 78.3%; in [4], 97.1%; in test [5] it was 96.3%; in test [6], 85%. Besides, the growth in test [7] is 81.8%; in test [8] it was 92.5%; in [9], 98.3%; in test [10], 98.8%; in [11] it was 98.6%; in [12], 94.3%. Besides, the growth in test [13] was 105%; in [14] it was 77.8%; in test [15], 102%; in test [16] it was 100%; in test [17] it was 67.3%; in [18], 65.3%. In addition, the values for the growth in test [19] and in [20] were -43.3% (active) and -61.2% (active), respectively.

On to `COc1ccc(-n2nnnc2-c2cn[nH]c2C(F)(F)F)cc1`, for which the growth is 110% in test [1]; 93.1% in [2]; 102% in [3]; 101% in test [4]; 94.8% in test [5]; 105% in test [6]. The growth was 94.4% in test [7]; 83.6% in test [8]; 95.6% in test [9]; 96.2% in test [10]; 92.4% in test [11]; 90.3% in [12]. Further, the growth in [13] was 104%; in test [14], 92.9%; in test [15], 113%; in test [16], 99.3%; in test [17] it was 92.5%; in [18], 83.2%. Further, the growth in [19] was 98.3%; in [20] it was 79%.

For the compound `CC/C(=N\Nc1nc2ccccc2n1C)c1ccccn1`, the growth is 18.5% in test [1]; 21.2% in test [2]; 19.5% in test [3]; 18.8% in test [4]; 10.4% in test [5]; 26.5% in test [6]. The growth in [7] is -50.7% (active); in [8], -13.9% (active); in test [9], -15% (active); in test [10], 16.2%; in test [11], 37.6%; in [12], 6.6% (active). Besides, the growth in [13] is 13.6%; in [14] it was -10.3% (active); in [15], 33.5%; in test [16], 0.59% (active); in test [17], 2.28% (active); in [18] it was -20.7% (active). Besides, the growth in test [19] is 7.72% (active); in test [20], 1.52% (active).
